The list is not random: actives were taken first. Their share in the collection is about 4%.
Peg3 promoter – Peg3 promoter-driven luciferase inhibitors, primary screen, cell-based, HeLa, luciferase luminescence | HeLa PEG-Prom luciferase reporter, overnight | hit rate 1.7% among 360,000 | inhibition, % at 20 µM;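 active = inhibition of at least 50% at 20 µM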
TWEAK Fn14 block – inhibitors of TWEAK-Fn14 signaling, primary screen, luciferase reporter cells, uHTS; TWEAK-stimulated Fn14 reporter cells, luciferase luminescence, 8 h; inhibition, % at 10 µM; hit rate 2% among 360,000; AID 1159606, 2016; in the data active = inhibition above about 50%
CF NFkB block – inhibitors of PAF-induced NF-kB signaling, primary screen, cell-based, GFP fluorescence, uHTS; KKLEB NF-kB-GFP reporter, GFP fluorescence overnight; inhibition, % at 5 µM; hit rate 0.86% among 360,000; AID 588850, 2011;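 active = at least 50% inhibition at 5 µM, scaled per plate between neutral and stimulator controls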;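 note: PAF is a Pseudomonas aeruginosa culture filtrate used as stimulus; plate controls were PAF-stimulated DMSO wells for no effect and unstimulated DMSO wells for full effect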
KKLEB tox – cytotoxicity in KKLEB CF airway cells, primary screen, cytotoxicity control for CF NF-kB inhibitor project, cell-based, uHTS, fluorescence assay plates. KKLEB CF airway cells viability, ATPlite luminescence, overnight; hits give low values; cells stimulated with P. aeruginosa culture filtrate. activity change (cytotoxicity), % at 5 µM. hit rate 0.36% among 360,000;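 active = corrected activity change at or below -50% at 5 µM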
TROY NFkB inh – inhibitors of TROY-driven NF-kB signaling, primary screen, Q293 LMP1-TROYcd cells, NF-kB luciferase, uHTS. Q293 LMP1-TROYcd NF-kB luciferase reporter, 4 h. inhibition, % at 10 µM. hit rate 0.98% among 360,000;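 active = compounds whose plate-normalised and pattern-corrected inhibition of the luciferase reporter signal at the single screening dose is 50% or more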
HIF-2a inh – HIF-2a reporter inhibitors, primary screen, luminescence, 786-0 RCC cells; 786-0 RCC cells HIF-2a reporter, luciferase luminescence, overnight; hit rate 0.72% among 360,000; inhibition, % at 18.8 µM;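 active = inhibition of the luminescence signal of 40% or more relative to plate controls, in a single-dose primary screen at 18.75 µM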
* = called active by the depositor.

SMILES	Peg3 promoter	TWEAK Fn14 block	CF NFkB block	KKLEB tox	TROY NFkB inh	HIF-2a inh
CCn1nc(C(=O)NC2=NCCS2)c2ccccc2c1=O	19	7	-8	4	18	19
Cc1cc(C)c2c(N)c(C(=O)NN3CC(=O)N(c4ccccc4F)CC3=O)sc2n1	7	103*	-11	5	-4	0
COc1ccccc1NC(=O)COC(=O)C1CC(=O)N(c2ccc3c(c2)OCCO3)C1 (stereo not given)	-16	64*	8	8	20	12
O=[N+]([O-])c1cc(-c2nnc(Nc3ccccc3)c3ccccc23)ccc1N1CCOCC1	41	26	8	16	24	14
O=C(c1ccccc1Cl)N1N=C(c2ccc(Br)cc2)CC1c1nc2ccccc2[nH]1 (stereo not given)	-20	19	13	3	61*	-117
Nc1ccccc1SCC(=O)Nc1ccc2c(c1)OCCO2	-193	68*	2	-2	58*	-140
O=C1c2cccc(OCC(=O)N3CCCc4ccccc43)c2CCN1Cc1ccc(Br)cc1	58*	79*	5	-14	36	-15
CC(C)CC(=O)Nc1nc(-c2ccc(S(=O)(=O)N3CCOCC3)cc2)cs1	-1	6	-14	-6	16	10
Oc1ccc(Cl)cc1Nc1nc(NCC2CCCO2)c2ccccc2n1 (stereo not given)	7	72*	-40	-14	51*	-25
CCOC(=O)Cc1csc(N/N=C\c2ccc(N(C)C)cc2)n1	-76	73*	-5	9	45	3
O=C(COC(=O)c1cccs1)Nc1cccc(S(=O)(=O)N2CCCCC2)c1	-5	8	-6	-4	3	9
N#CC1C(=O)c2ccccc2C1c1ccccc1 (stereo not given)	12	-20	-20	17	52*	31
COc1cc(/C=N/NC(=S)Nc2cccc(C(=O)O)c2)cc(OC)c1OC	1	-30	-9	15	-19	-21
N#C/C(=C\c1ccc([N+](=O)[O-])o1)C(=O)Nc1ccc(F)cc1	53*	-11	4	4	-23	-33
O=C(/C=C/c1ccccc1)NC(NC(=S)Nc1ccc(Cl)cc1)C(Cl)(Cl)Cl (stereo not given)	38	67*	2	-2	42	16
CCCCNc1nc(N)nc(-c2cc(Cl)ccc2O)n1	33	82*	82*	-27	28	-184
Cc1cccc(NC(=O)Nc2ccc(Cl)c(Cl)c2)n1	-45	58*	10	-6	18	-37
CCOC(=O)Nc1cc2c(c(N)n1)N=C(c1ccccc1)CN2	-129	5	46	-32	-27	-160
COc1cc(NC(C)CCCN)c2ncccc2c1 (stereo not given)	-11	86*	23	-19	-4	-1
C=C(C)[C@@H]1CC[C@]2(C(=O)O)CC[C@]3(C)C(CCC4[C@@]5(C)CC[C@H](O)C(C)(C)C5CC[C@]43C)C12 (stereo not given in full)	90*	-36	79*	-76*	-10	2
COc1ccc(C=C(C(C)=O)C(=O)c2ccccc2)cc1	-5	28	-5	29	-2	-35
C/C(=N\Nc1ncnc2sc(C)c(C)c12)c1ccccn1	84*	73*	-26	-4	23	-389
CN=CC1=C(O)c2ccccc2C1=O	-13	-5	4	1	30	-13
Cc1cc(/C=N/NC(=O)c2cccs2)c(C)n1-c1ccccc1	-120	80*	-23	-26	63*	-35
Cc1ccccc1NC(=O)Cn1c(=O)n(Cc2ccccc2)c(=O)c2c(C)c(C)sc21	9	5	22	-28	7	13
CCC/C(C)=N/NC(=O)c1ccccc1O	11	-3	5	-2	-27	-1
FC(F)(F)c1nc(N2CCN(c3ccccc3)CC2)nc2c1CCCCC2	11	94*	3	0	57*	-2

Bioassay records deposited in PubChem BioAssay by Sanford-Burnham Center for Chemical Genomics.
